PubChem BioAssay AID1159580 (chemical genetic matrix, 2015)
Out of some 5,500 compounds screened, about 2,000 (36%) were called active. Inconclusive results (about 18%) are left out. No stated cut-off is given here; in the data, active means normalized growth mostly below about 0.91 (no sharp cut-off); inconclusive means no clear call, values can overlap the other calls; inactive means mostly above about 0.92. The list shows a part of the results.

Experiment: chemical genetic growth profiling, strain panel (AID 1159580);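 further: tested at 20 µM; growth read once vehicle control cultures reached saturation at 30 °C; 1 = growth at the plate median or of vehicle wells; lower values mean less growth of the strain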
Conditions: S. cerevisiae deletion strains, growth OD

Measured: normalized growth

c1ccc2nc(N3CCNCC3)ccc2c1
inactive: locus YAL013W, strain DEP1, active compounds read low 0.992 | locus YAL021C, strain ccr4, active compounds read low 0.997 | locus YAL026C, strain drs2, active compounds read low 0.989 | locus YAL030W, strain snc1, active compounds read low 0.999 | locus YAL040C, strain CLN3, active compounds read low 1.02 | locus YBL061C, strain skt5, active compounds read low 1.01 | locus YBR009C, strain hhf1, active compounds read low 1.01 | locus YBR023C, strain chs3, active compounds read low 1.01 | locus YBR171W, strain sec66, active compounds read low 0.985 | locus YBR231C, strain swc5, active compounds read low 1.02 | locus YBR279W, strain paf1, active compounds read low 1.01 | locus YCL011C, strain gbp2, active compounds read low 0.97 | locus YCL016C, strain dcc1, active compounds read low 1.01 | locus YCL061C, strain MRC1 (second series), active compounds read low 1 | locus YCL061C, strain MRC1, active compounds read low 0.981 | locus YCL069W, strain vba3, active compounds read low 0.982 | locus YCR088W, strain abp1, active compounds read low 0.984 | locus YDL005C, strain med2, active compounds read low 1.01 | locus YDL040C, strain nat1, active compounds read low 1.01 | locus YDR001C, strain nth1, active compounds read low 0.982 | locus YDR069C, strain doa4, active compounds read low 0.975 | locus YDR137W, strain rgp1, active compounds read low 1.09 | locus YDR159W, strain sac3, active compounds read low 0.985 | locus YDR195W, strain ref2 1.01 | locus YDR297W, strain sur2, active compounds read low 1 | locus YDR334W, strain swr1, active compounds read low 1.01 | locus YDR335W, strain msn5, active compounds read low 1 | locus YDR363W, strain ESC2, active compounds read low 0.97 | locus YDR392W, strain spt3, active compounds read low 0.976 | locus YEL003W, strain gim4, active compounds read low 0.971 | locus YEL037C, strain rad23, active compounds read low 0.987 | locus YEL061C, strain CIN8 (second series), active compounds read low 0.988 | locus YER002W, strain NOP16, active compounds read low 1.03 | locus YER015W, strain faa2, active compounds read low 0.995 | locus YER016W, strain bim1, active compounds read low 1.01 | locus YER111C, strain swi4, active compounds read low 0.99 | locus YER155C, strain BEM2 (second series), active compounds read low 0.957 | locus YFR010W, strain ubp6, active compounds read low 0.985 | locus YGL167C, strain pmr1, active compounds read low 1.01 | locus YGL173C, strain kem1, active compounds read low 1.01 | locus YGL227W, strain vid30, active compounds read low 0.979 | locus YGL240W, strain doc1, active compounds read low 0.998 | locus YGL253W, strain hxk2, active compounds read low 1.01 | locus YGR078C, strain PAC10, active compounds read low 1.01 | locus YHR013C, strain ard1, active compounds read low 0.966 | locus YHR027C, strain rpn1, active compounds read low 1.01 | locus YHR030C, strain SLT2, active compounds read low 0.982 | locus YHR079C, strain IRE1, active compounds read low 0.993 | locus YHR142W, strain chs7, active compounds read low 0.968 | locus YJL092W, strain hpr5, active compounds read low 0.978 | locus YJL095W, strain BCK1 (second series), active compounds read low 1.01 | locus YJL095W, strain BCK1, active compounds read low 0.999 | locus YJL115W, strain asf1, active compounds read low 0.994 | locus YJL129C, strain trk1, active compounds read low 0.947 | locus YJL154C, strain vps35, active compounds read low 0.977 | locus YJL164C, strain tpk1, active compounds read low 1.01 | locus YJL166W, strain qcr8, active compounds read low 1.01 | locus YJL187C, strain SWE1, active compounds read low 1 | locus YJR066W, strain TOR1, active compounds read low 0.962 | locus YKL160W, strain elf1, active compounds read low 1 | locus YKR026C, strain gcn3, active compounds read low 0.981 | locus YKR091W, strain srl3, active compounds read low 1 | locus YLL001W, strain dnm1, active compounds read low 1.01 | locus YLL026W, active compounds read low 1 | locus YLL041C, strain sdh2, active compounds read low 1.01 | locus YLR027C, strain aat2, active compounds read low 1 | locus YLR113W, strain HOG1, active compounds read low 1.01 | locus YLR221C, strain rsa3, active compounds read low 1 | locus YLR258W, strain gsy2, active compounds read low 1.01 | locus YLR262C, strain YPT6 (second series), active compounds read low 1.03 | locus YLR320W, strain mms22, active compounds read low 1.02 | locus YLR342W, strain FKS1, active compounds read low 1.02 | locus YLR357W, strain rsc2, active compounds read low 1.04 | locus YLR370C, strain arc18, active compounds read low 1.01 | locus YLR384C, strain iki3, active compounds read low 1.01 | locus YML120C, strain ndi1, active compounds read low 1 | locus YMR058W, strain fet3, active compounds read low 0.989 | locus YMR125W, strain sto1, active compounds read low 0.99 | locus YMR129W, active compounds read low 0.99 | locus YMR205C, strain PFK2, active compounds read low 1 | locus YMR231W, strain pep5, active compounds read low 1.01 | locus YMR307W, strain GAS1, active compounds read low 1.01 | locus YNL071W, strain lat1, active compounds read low 0.999 | locus YNL128W, strain TEP1, active compounds read low 1.01 | locus YNL153C, strain GIM3, active compounds read low 0.958 | locus YNL175C, strain NOP13, active compounds read low 1.02 | locus YNL183C, strain NPR1, active compounds read low 0.95 | locus YNL197C, strain WHI3, active compounds read low 0.998 | locus YNL209W, strain ssb2, active compounds read low 0.998 | locus YNL224C, strain SQS1, active compounds read low 1.01 | locus YNL248C, strain rpa49, active compounds read low 0.996 | locus YNL322C, strain KRE1 (second series), active compounds read low 1 | locus YNR049C, strain mso1, active compounds read low 1 | locus YOR001W, strain rrp6, active compounds read low 0.995 | locus YOR070C, strain gyp1, active compounds read low 1 | locus YOR080W, strain dia2, active compounds read low 1 | locus YOR083W, strain WHI5 (second series), active compounds read low 1.02 | locus YOR083W, strain WHI5, active compounds read low 1.01 | locus YOR106W, strain vam3, active compounds read low 1.01 | locus YOR231W, strain MKK1, active compounds read low 0.99 | locus YOR265W, strain rbl2, active compounds read low 1 | locus YOR270C, strain vph1, active compounds read low 0.987 | locus YOR290C, strain snf2, active compounds read low 0.975 | locus YPL051W, strain arl3, active compounds read low 1.02 | locus YPL055C, strain LGE1, active compounds read low 0.988 | locus YPL078C, strain atp4, active compounds read low 0.984 | locus YPL106C, strain sse1, active compounds read low 1 | locus YPL240C, strain hsp82, active compounds read low 1.01 | locus YPL256C, strain CLN2, active compounds read low 0.988
